# Test results as given in PubChem BioAssay AID1662 (Broad Institute, 2009).
# In all, about 300,000 compounds went through this assay and about 4,000 (1.3%) were called active.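 How the source made its calls: active means mean replicate score, as percent of positive control median, at least 50; inconclusive means mean below 50 but one replicate at or above 50; inactive means mean and every replicate below 50.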 For the sample, actives were picked, then their nearest neighbours and some compounds at random.
# Test: S. pyogenes SKKanGAS growth inhibitors in kanamycin, primary screen, streptokinase expression inhibitor project, SKKanGAS strain, BacTiter-Glo luminescence (AID 1662);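 further: strain carries kanamycin resistance gene driven by streptokinase promoter and grows in 40 µg/ml kanamycin; loss of luminescence reflects streptokinase promoter inhibition or plain growth inhibition; 0% = median of DMSO wells and 100% = positive control at its reference dose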
# Conditions: 6 h, at 7.5 µM, active compounds read high
row,SMILES,inhibition
1,Oc1ccc(Br)cc1/C=N/Nc1ccccn1,106% (active)
2,CCOc1ccc(C(=O)Nc2cc(Cl)ccc2-n2cncn2)cc1OC,-2.54% (inactive)
3,Nc1cccc2c1C(=O)N(Cc1nnc(-c3ccccc3Br)o1)C2=O,-13.7% (inactive)
4,COC(=O)CNS(=O)(=O)c1ccc(Cc2ccc(S(=O)(=O)NCC(=O)OC)cc2)cc1,0.851% (inactive)
5,COc1ccc(CCNC(=O)CCCCCNC(=O)N2CCn3c2nc2ccccc23)cc1OC,3.33% (inactive)
6,COc1ccc(S(=O)(=O)NCc2cccnc2)cc1NC(=O)c1ccc(C)cc1,-12.6% (inactive)
7,CCOCCCNC(=O)C(NC(=O)c1ccc(=O)[nH]c1)c1ccc(Cl)cc1 (stereo unspecified),-3.58% (inactive)
8,O=C(O)c1cccnc1Sc1ncnc2sc3c(c12)CCC3,-1.33% (inactive)
9,Cc1ccccc1NC(=O)CNc1ccccc1N1CCCCC1,9.21% (inactive)
10,C=CCn1c(SCC(=O)NCC2CCCO2)nc2sc(C)c(C)c2c1=O (stereo unspecified),-1.04% (inactive)
11,Cc1c(Cl)c([N+](=O)[O-])nn1Cc1ccc(C(=O)N/N=C\c2cc(Cl)ccc2O)o1,96.5% (active)
12,C[C@H]1CC[C@]2(O[C@@H](CCO)C[C@@H](O)[C@@H]2O)O1,-3.21% (inactive)
13,O=C(O)c1ccccc1NC(=S)NC(NC(=O)c1ccccc1[N+](=O)[O-])C(Cl)(Cl)Cl (stereo unspecified),-2.95% (inactive)
14,CCOC(=O)c1ccc(NC(=O)c2nc[nH]c2C(=O)NCc2ccccc2)cc1,18.8% (inactive)
15,CCOC(=O)c1cnc(-n2nc(C)cc2C)nc1Nc1cccc(C(C)=O)c1,35% (inactive)
16,COCCNC(=S)N(CCc1c(C)[nH]c2ccc(C)cc12)Cc1cccnc1,8.58% (inactive)
17,O=C(NCCC1CCCCN1S(=O)(=O)c1ccc(Cl)cc1)C(=O)NCc1ccco1 (stereo unspecified),-16.2% (inactive)
18,CCCCN=C1C([N+](=O)[O-])=CC=C2C1=NC1(CCCCC1)N2O,2.56% (inactive)
19,Cn1c(SCC(=O)Nc2ccc(Cl)cc2)nc(O)cc1=O,112% (active)
20,O=C(N/N=C/c1ccc(O)cc1)/C(=C/c1ccc([N+](=O)[O-])cc1)NC(=O)c1ccccc1,-0.983% (inactive)
21,Cc1cc(N2C(=O)C(=O)/C(=C(/O)c3ccccc3)C2c2cccc(Br)c2)no1 (stereo unspecified),16.7% (inactive)
22,COc1cc(C(=O)NCC(=O)N2CC=C(c3ccccc3)CC2)cc(OC)c1OC,9.79% (inactive)
23,O=S(=O)(Nc1ccc(-c2ccc(N3CCOCC3)nn2)cc1)c1cc(Cl)ccc1Cl,18.8% (inactive)
24,Cc1ccccc1NC(=O)C1CCCN(C(=O)NCc2ccccc2)C1 (stereo unspecified),-1.35% (inactive)
25,CCCCCCSc1nsc(N)n1,5.66% (inactive)
26,O=C(NCc1cccnc1)Nc1cccc(NC(=O)NCc2cccnc2)c1F,-0.181% (inactive)
